Results: PubChem BioAssay (NCI)
The panel holds about 79,000 compounds, 15% with a hit somewhere; the sample as a whole holds those more often. Values without a mark were called inactive. Calls of active or inactive are those of the source. Rule as the data show it: active = growth inhibition above about 70%; inactive = the rest.

Assays:
[1] = NCI Yeast Anticancer Drug Screen. Data for the rad50 strain (AID 155);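 also: 0% = growth of vehicle-only cultures of the same strain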; conditions: S. cerevisiae rad50 strain growth inhibition; at 50.0 µM; hits give high values
Summary of the method: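 A DNA repair-deficient yeast mutant serves as the test organism; compound-induced growth inhibition is calculated against vehicle-treated cells.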

[2] = NCI Yeast Anticancer Drug Screen. Data for the mec2-1 strain (AID 157); conditions: S. cerevisiae mec2-1 strain, at 50.0 µM, hits give high values
Summary of the method: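 Readout is yeast growth inhibition, normalised to vehicle-treated controls, in the mec2-1 strain exposed to compound.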

[3] = NCI Yeast Anticancer Drug Screen. Data for the sgs1 mgt1 strain (AID 161);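 also: 0% = growth of cultures given vehicle only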; conditions: S. cerevisiae sgs1 mgt1 strain, at 50.0 µM, hits give high values
Summary of the method: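 Yeast cells carrying a defined DNA-repair defect were exposed to test compounds. Growth inhibition was measured relative to vehicle-treated controls.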

[4] = NCI Yeast Anticancer Drug Screen. Data for the cln2 rad14 strain (AID 165);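 also: 0% = growth equal to vehicle treated cultures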; conditions: S. cerevisiae cln2 rad14 strain, at 50.0 µM, hits give high values
Summary of the method: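 Relative to vehicle controls, growth inhibition of compound-treated cln2 rad14 yeast was recorded.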

[5] = NCI Yeast Anticancer Drug Screen. Data for the bub3 strain (AID 167); conditions: S. cerevisiae bub3 mutant strain, at 50.0 µM, hits give high values
Summary of the method: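 Inhibition values come from growth of compound-treated mutant yeast normalised to vehicle-treated controls.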

[6] = NCI Yeast Anticancer Drug Screen. Data for the mlh1 rad18 strain (AID 175); conditions: S. cerevisiae mlh1 rad18 strain growth inhibition; at 50.0 µM; hits give high values
Summary of the method: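 Test agents were incubated with a yeast strain of defined genotype (DNA damage repair defect). Inhibition of growth was derived by comparison with vehicle-exposed cultures.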

CCSc1nc(N)c2c(-c3ccc(OC)c(OC)c3)c3c(nc2n1)CCCC3
growth inhibition [1]: -32.6% | growth inhibition [2]: -17.2% | growth inhibition [3]: -39.5% | growth inhibition [4]: -3.35% | growth inhibition [5]: -15.8% | growth inhibition [6]: -25.4%

O=C1OC(=O)c2c(Br)c(Br)c(Br)c(Br)c21
growth inhibition [1]: 5.9% | growth inhibition [2]: 8.65% | growth inhibition [3]: -16.4% | growth inhibition [4]: -8.9% | growth inhibition [5]: -10.9% | growth inhibition [6]: 2.7%

COc1ccc2c(c1)C(=O)[C@]1(C)C3(C)OC(=O)C(c4ccccc43)[C@]21C (some centres not stated)
growth inhibition [1]: 2.6% | growth inhibition [2]: -8.6% | growth inhibition [3]: -13.8% | growth inhibition [4]: 9.3% | growth inhibition [5]: -17.6% | growth inhibition [6]: 12.6%

Cc1ccc(S(=O)(=O)OC2CCCC2OS(=O)(=O)c2ccc(C)cc2)cc1 (configuration not stated)
growth inhibition [1]: 0.2% | growth inhibition [2]: 14.5% | growth inhibition [3]: -8.5% | growth inhibition [4]: 23.4% | growth inhibition [5]: -2.35% | growth inhibition [6]: -9.85%

Cc1ccccc1N=Nc1c(-c2ccccc2)nn(C(=O)CC(=O)Nc2cccc(Cl)c2)c1-c1ccccc1
growth inhibition [1]: 60.9% | growth inhibition [2]: 21.6% | growth inhibition [3]: 55.5% | growth inhibition [4]: 34.3% | growth inhibition [5]: 68% | growth inhibition [6]: 41.5%

c1ccc(O[Si](Oc2ccccc2)(Oc2ccccc2)Oc2ccccc2)cc1
growth inhibition [1]: 5.65% | growth inhibition [2]: -18.7% | growth inhibition [3]: 5.5% | growth inhibition [4]: 5.1% | growth inhibition [5]: -7.3% | growth inhibition [6]: 6.05%

CCN(CC)c1nc(N(CC)CC)nc(N(CC)CC)n1
growth inhibition [1]: -1% | growth inhibition [2]: 14.8% | growth inhibition [3]: 2.75% | growth inhibition [4]: -30.6% | growth inhibition [5]: 13.8% | growth inhibition [6]: 0.2%

CC(C)(C)C(=O)C[n+]1ccccc1
growth inhibition [1]: 3.85% | growth inhibition [2]: -6.45% | growth inhibition [3]: 8.45% | growth inhibition [4]: -15% | growth inhibition [5]: 5.35% | growth inhibition [6]: 15.2%

NC(N)=NC1CCc2ccccc2C1 (configuration not stated)
growth inhibition [1]: 4.4% | growth inhibition [2]: -2.85% | growth inhibition [3]: -4% | growth inhibition [4]: -5.1% | growth inhibition [5]: -0.6% | growth inhibition [6]: -5.1%

COc1ccc(NC(=O)C(Br)C(Br)c2ccccc2)c(Cl)c1 (configuration not stated)
growth inhibition [1]: 96.8% (active) | growth inhibition [2]: 97.2% (active) | growth inhibition [3]: 97.2% (active) | growth inhibition [4]: 97.3% (active) | growth inhibition [5]: 97% (active) | growth inhibition [6]: 97.2% (active)

Cc1ccc(C2=Nc3cccc4cccc(c34)N2)cc1
growth inhibition [1]: -40% | growth inhibition [2]: -71.7% | growth inhibition [3]: -26.3% | growth inhibition [4]: 11.1% | growth inhibition [5]: -2.2% | growth inhibition [6]: -8.85%

Cc1ccc2oc(=O)c(C(=O)Nc3nc(C45CC6CC(CC(C6)C4)C5)cs3)cc2c1
growth inhibition [1]: -23.1% | growth inhibition [2]: -22.9% | growth inhibition [3]: -23.6% | growth inhibition [4]: 13% | growth inhibition [5]: -30.5% | growth inhibition [6]: -26.2%

CN(C)CC(O)C(=O)O (configuration not stated)
growth inhibition [1]: -12.7% | growth inhibition [2]: 20.4% | growth inhibition [3]: -5.6% | growth inhibition [4]: 7.45% | growth inhibition [5]: 3.7% | growth inhibition [6]: -13.8%

CC/C=C\CCOC(=O)C1OC1c1ccccc1 (configuration not stated)
growth inhibition [1]: 8.15% | growth inhibition [2]: 17.3% | growth inhibition [3]: -8.75% | growth inhibition [4]: 10.9% | growth inhibition [5]: 0% | growth inhibition [6]: 1.5%

CC(=O)OCC1OC(SC2=NC(=O)CS2)C(OC(C)=O)C(OC(C)=O)C1OC(C)=O (configuration not stated)
growth inhibition [1]: 3.3% | growth inhibition [2]: -1.8% | growth inhibition [3]: 1.45% | growth inhibition [4]: -6.6% | growth inhibition [5]: -8.85% | growth inhibition [6]: 17.4%

COc1cccc(CCNc2ccncc2N)c1
growth inhibition [1]: -22% | growth inhibition [2]: -23.7% | growth inhibition [3]: -24.6% | growth inhibition [4]: -52.2% | growth inhibition [5]: -29.1% | growth inhibition [6]: 12.9%

O=P(O)(O)c1ccc(Cl)cc1
growth inhibition [1]: -1.8% | growth inhibition [2]: -1.3% | growth inhibition [3]: -1.65% | growth inhibition [4]: 8.7% | growth inhibition [5]: 8.55% | growth inhibition [6]: -9.4%

CCOCCOC(=O)C1CCCC1=O (configuration not stated)
growth inhibition [1]: -5.25% | growth inhibition [2]: -11.3% | growth inhibition [3]: -34.9% | growth inhibition [4]: -10.1% | growth inhibition [5]: -11.2% | growth inhibition [6]: -8.45%

Cc1cccc(NC(=O)Nc2cccc(Cl)c2Cl)n1
growth inhibition [1]: 15.9% | growth inhibition [2]: 13.7% | growth inhibition [3]: 13.6% | growth inhibition [4]: 15.1% | growth inhibition [5]: 23.9% | growth inhibition [6]: 18.6%

O=[N+]([O-])c1cccc(Cc2nncc3ccccc23)c1
growth inhibition [1]: 4.15% | growth inhibition [2]: 35.9% | growth inhibition [3]: 17.6% | growth inhibition [4]: 0.05% | growth inhibition [5]: 44.5% | growth inhibition [6]: 17.7%

C=C1c2[nH]c3ccccc3c2CC(C(=O)O)N1C(O)c1ccc(S(=O)(=O)O)cc1 (configuration not stated)
growth inhibition [1]: 11.5% | growth inhibition [2]: -7.95% | growth inhibition [3]: -3.5% | growth inhibition [4]: -45.6% | growth inhibition [5]: -8.05% | growth inhibition [6]: 3.75%

O=CNC(NC=O)c1ccccc1[N+](=O)[O-]
growth inhibition [1]: 29.9% | growth inhibition [2]: 20.8% | growth inhibition [3]: 30.1% | growth inhibition [4]: 0.65% | growth inhibition [5]: 52.5% | growth inhibition [6]: 28.6%

COc1ccc(-c2ccccc2)cc1NC(C)=O
growth inhibition [1]: 9.8% | growth inhibition [2]: 15.2% | growth inhibition [3]: 6.75% | growth inhibition [4]: 20.9% | growth inhibition [5]: 14% | growth inhibition [6]: 16.5%

COC(=O)c1cc(C)c(C(=O)O)c(C)c1
growth inhibition [1]: 13% | growth inhibition [2]: 22.5% | growth inhibition [3]: 26.6% | growth inhibition [4]: 16.3% | growth inhibition [5]: 3.9% | growth inhibition [6]: 14.9%

O=C(CCc1cc(-c2ccccc2)nc(=S)[nH]1)Nc1ccccc1[N+](=O)[O-]
growth inhibition [1]: 10% | growth inhibition [2]: -8.05% | growth inhibition [3]: 9% | growth inhibition [4]: 29.6% | growth inhibition [5]: 15.5% | growth inhibition [6]: 7.25%

COc1ccc(-c2cc(=O)c3cccnc3[nH]2)cc1
growth inhibition [1]: 30.1% | growth inhibition [2]: 12.9% | growth inhibition [3]: 32.4% | growth inhibition [4]: 0.7% | growth inhibition [5]: 12.2% | growth inhibition [6]: 21.1%

O=c1[nH]nc(-c2ccccc2)n1/N=C/c1c(O)ccc2ccccc12
growth inhibition [1]: 8.15% | growth inhibition [2]: 17.9% | growth inhibition [3]: 9.15% | growth inhibition [4]: 13.3% | growth inhibition [5]: 15.4% | growth inhibition [6]: 24.6%

COC(=O)C1OCOC2C(CO)OCOC12 (configuration not stated)
growth inhibition [1]: 6.8% | growth inhibition [2]: 23.1% | growth inhibition [3]: -1.5% | growth inhibition [4]: -49.4% | growth inhibition [5]: 2.8% | growth inhibition [6]: -7.85%

CN1CCC2(CC1)C(=NC1CCCCC1)NC(=O)N2c1ccccc1
growth inhibition [1]: -26.4% | growth inhibition [2]: -6.15% | growth inhibition [3]: -5.45% | growth inhibition [4]: 1.1% | growth inhibition [5]: 6.6% | growth inhibition [6]: 3.7%

O=Cc1cccc2[nH]ccc12
growth inhibition [1]: 5.9% | growth inhibition [2]: -7.95% | growth inhibition [3]: 13% | growth inhibition [4]: -4.6% | growth inhibition [5]: 7.85% | growth inhibition [6]: 3.25%

Cc1cc2c(=O)c3ccccc3[nH]c2c(C(N)=O)c1C
growth inhibition [1]: 39.5% | growth inhibition [2]: 7.8% | growth inhibition [3]: 1.75% | growth inhibition [4]: -6.9% | growth inhibition [5]: -10.5% | growth inhibition [6]: 15.3%

CCCCCCCCCCCCCCCC(=O)Nc1ccc(C(=O)C[n+]2ccc3c(NC(=O)CCC(=O)OC)cccc3c2)cc1
growth inhibition [1]: 3.4% | growth inhibition [2]: -12.2% | growth inhibition [3]: 3% | growth inhibition [4]: -0.95% | growth inhibition [5]: 8.55% | growth inhibition [6]: -10.6%

CNC(=O)c1ccc[n+](CC(=O)NCc2ccccc2)c1
growth inhibition [1]: -1.8% | growth inhibition [2]: -11.3% | growth inhibition [3]: -15.8% | growth inhibition [4]: -2.25% | growth inhibition [5]: -1.5% | growth inhibition [6]: -15.6%

CCOC(=O)c1ccc(N)cc1
growth inhibition [1]: 19.2% | growth inhibition [2]: 20.1% | growth inhibition [3]: -3.1% | growth inhibition [4]: -9.55% | growth inhibition [5]: -18.6% | growth inhibition [6]: -1.8%

c1ccc2cc(N=NNc3ccc4ccccc4c3)ccc2c1
growth inhibition [1]: 63.6% | growth inhibition [2]: -4.1% | growth inhibition [3]: 27.9% | growth inhibition [4]: -30.6% | growth inhibition [5]: 47.5% | growth inhibition [6]: 74% (active)

COc1ccc(C2=CCCCc3cc(O)c(OC)cc32)cc1
growth inhibition [1]: 93.9% (active) | growth inhibition [2]: 96.7% (active) | growth inhibition [3]: 97.2% (active) | growth inhibition [4]: 79.8% (active) | growth inhibition [5]: 98.1% (active) | growth inhibition [6]: 97.2% (active)

Cc1cc(NCCN(C(C)C)C(C)C)nc(Nc2nc3ccc(Cl)cc3[nH]2)n1
growth inhibition [1]: -13% | growth inhibition [2]: -16.5% | growth inhibition [3]: -10.2% | growth inhibition [4]: -45.2% | growth inhibition [5]: 1.95% | growth inhibition [6]: -44.5%
